# From PubChem BioAssay
# D2 PAM-1: D2 dopamine receptor (human) potentiation | potentiation, % at 10 µM | HEK293 T-REx D2, calcium flux, EC20 dopamine potentiation | P14416 | 340,000 compounds, 0.34% hits | AID 485347;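 active = potentiation over 3 SD above the plate norm, cut at about 30% in these data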
# Target sequence (P14416 whole entry, looked up): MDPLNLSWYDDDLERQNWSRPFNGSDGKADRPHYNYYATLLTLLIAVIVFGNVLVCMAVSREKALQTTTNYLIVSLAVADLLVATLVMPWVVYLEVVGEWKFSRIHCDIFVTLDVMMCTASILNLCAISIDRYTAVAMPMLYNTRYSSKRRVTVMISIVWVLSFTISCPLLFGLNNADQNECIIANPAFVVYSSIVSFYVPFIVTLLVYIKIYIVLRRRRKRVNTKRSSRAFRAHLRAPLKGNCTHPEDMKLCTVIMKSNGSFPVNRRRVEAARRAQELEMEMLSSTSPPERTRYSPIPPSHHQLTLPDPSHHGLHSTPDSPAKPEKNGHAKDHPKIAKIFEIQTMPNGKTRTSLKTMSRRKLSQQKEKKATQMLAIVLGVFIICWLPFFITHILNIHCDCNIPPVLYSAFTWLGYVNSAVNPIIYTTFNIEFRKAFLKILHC
#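 Potentiation of an EC20 dopamine calcium response is measured in a force-coupled, tetracycline-inducible Hek293 Trex D2 line. Compound-only kinetic reads over 180 s flag agonists before dopamine addition.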
# D2 ag-1: activates the human D2 dopamine receptor | P14416 | HEK293 T-REx D2 cells, calcium flux agonist mode | 340,000 compounds, 0.53% hits | activation, % at 2 µM;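 active = activation over 3 SD above normal in the single-dose calcium agonist read, cut at about 30% in these data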
#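 Agonism is scored from calcium flux in a force-coupled, inducible HEK293 cell line expressing D2, read kinetically for 180 s after compound addition against dopamine controls.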
# D2 antagonist: D2 dopamine receptor (human) antagonism; HEK293 TREx D2 cells, calcium flux, dopamine EC80; P14416; 340,000 compounds, 2% hits; inhibition, % at 10 µM; AID 485344; in the data active = inhibition above about 30%; inactive = below that, where a call was filed
#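 Tetracycline-induced HEK293 TREx cells expressing D2 receptor forced-coupled to calcium signalling, loaded with no-wash calcium dye. Compounds added and calcium flux read 180 s, then dopamine added at EC80 and read a further 180 s.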
# D2 ag-2: agonists of human D2 dopamine receptor (beta-arrestin) | P14416 | DiscoveRx PathHunter D2 beta-arrestin, luminescence, 90 min; 100% = 57 uM dopamine signal | activation, % (test concentration not listed) | 360,000 compounds, 0.084% hits; in the data active = activation above about 40%; inconclusive = between about 15% and that limit
#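 Agonist mode: compounds alone added to overnight-plated D2 PathHunter cells for 90 min at 37 C, with 57 uM final dopamine (EC100) defining full response. Beta-arrestin recruitment detected by chemiluminescent reagent, read after 1 h at ambient temperature.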
# D2 PAM-2: human D2 receptor positive allosteric modulation | 360,000 compounds, 0.23% hits | DiscoveRx D2 beta-arrestin cells, luminescence, 90 min; 100% = 57 uM dopamine signal | P14416 | potentiation, % (concentration not given with the values) | AID 624464; in the data active = potentiation above about 50%; inconclusive = mostly about 30% to 49%
#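 PathHunter beta-arrestin assay in DiscoveRx D2 cells. Compounds were added with an EC20 of dopamine (50 nM final) for 90 min at 37 deg C. Luminescence was read 1 h after detection reagent, with 57 uM dopamine as the EC100 control.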
# Numbers stand for hits; i = inactive; ? = inconclusive; nt = no result shown. Shown are actives, neighbours in structure and some others; about 2.4% of the full set was active somewhere.
SMILES,D2 PAM-1,D2 ag-1,D2 antagonist,D2 ag-2,D2 PAM-2
COc1ccc(C(=O)NCCNC(C)=O)cc1S(=O)(=O)NCc1ccc(Cl)cc1,i,i,i,i,i
COc1ccc(CCNC(=O)c2ccc3c(c2)c(C)c(C)n3Cc2ccc(F)cc2)c(OC)c1OC,i,i,nt,nt,nt
O=C(COc1cc2oc(=O)c3c(c2cc1Cl)CCC3)NCCCN1CCCC1=O,i,i,i,i,i
Nc1cc(S(=O)(=O)N2CCCCC2)ccc1N1CCOCC1,i,i,32,i,i
CCOC(=O)C1(CCOc2ccccc2)CCN(Cc2cnc(C)s2)CC1,i,i,i,i,i
CCN1CCN(c2c(S(=O)(=O)c3ccc(C)c(C)c3)cnc3cc(OC)c(OC)cc23)CC1,i,i,nt,nt,nt
CCc1cc2c(N[C@@H](Cc3c[nH]c4ccccc34)C(=O)O)ncnc2s1,i,i,i,i,i
COc1ccc2oc(=O)c(C(=O)NCCc3c(C)[nH]c4c(C)cccc34)cc2c1,i,i,nt,nt,nt
CCOc1ccc(-c2nonc2NC(=O)c2oc3c(C)c(C)ccc3c2C)cc1OCC,i,i,nt,nt,nt
O=C(COc1ccc(Cl)cc1)Nc1ccccc1C(=O)OCc1cc(=O)n2ccsc2n1,i,nt,nt,nt,nt
Cc1cccc(OCc2nnc(SCC(=O)NCC3CCCO3)n2C)c1 (configuration not stated),37.4,i,i,i,i
Cc1cccc(NS(=O)(=O)c2ccc3c(c2)CCN3C(=O)C2CCC2)c1,i,i,nt,nt,nt
Cc1cccc(N2CCN(Cc3nnc(-c4ccccc4C)o3)CC2C)c1 (configuration not stated),i,nt,nt,nt,nt
CN(C)c1ccc(/C=C(\C#N)C(=O)c2ccccc2)cc1,i,163,i,i,i
C=CCN(C(=O)c1csnn1)C(C(=O)NCc1ccc(F)cc1)c1ccccc1 (configuration not stated),i,i,51.6,i,i
CCOc1ccccc1CNC(=O)c1cccc(NC(=O)c2nsc3ccccc23)c1,i,i,nt,nt,nt
CCOC(=O)C1(Cc2ccccc2C(F)(F)F)CCN(CCCn2cccn2)CC1,i,i,47.9,i,i
OCCNC(=S)Nc1ccc2nsnc2c1,i,i,31,i,i
COc1cccc(CN2CCC(Oc3ccc(C(=O)N4CCCCC4)cc3)CC2)c1,i,i,i,i,i
COc1ccc(CCNc2c(C)c(C)nc3ncnn23)cc1,43,i,i,i,i
CN(C)c1ccc(CNC(=O)c2ccc(Cn3c(=O)c4cccn4c4cccnc43)cc2)cc1,i,i,nt,nt,nt
COc1cccc(NC(=O)Nc2ccc3nc(N4CCN(C)CC4)cc(C)c3c2)c1,i,i,nt,nt,nt
COc1ccccc1N1CCN(C(=O)c2cnc(N3CCCCC3)c3ccccc23)CC1,i,i,nt,nt,nt
CCOC(=O)CNC(=O)CSc1nnc(-c2ccco2)n1N,i,i,34,i,i
COc1ccc2noc3c2c1C(=O)c1ccccc1-3,nt,nt,nt,i,i
SMILES,D2 PAM-1,D2 ag-1,D2 antagonist,D2 ag-2,D2 PAM-2
Cn1nccc1C(=O)NC1CCN(Cc2ccccc2)CC1,i,i,55,i,i
CCN(C(C)=O)c1cnc(C=NNC(N)=S)c2ccccc12,nt,nt,nt,?,57
CCOC(=O)c1ccc(NC(=O)CSc2nnc(CNc3ccc(C)cc3)n2C)cc1,i,i,i,i,50
COc1ccccc1NC(=O)N1CCCC1C(=O)NCc1ccc2c(c1)OCO2 (configuration not stated),i,i,i,i,i
CCC(C)NC(=O)c1cnn2c(C)c3c(nc12)CCCC3 (configuration not stated),33,i,i,i,i
O=C(NCCNC1CCC(c2ccccc2)CC1)c1ccc(F)cc1 (configuration not stated),i,i,85,i,i
CCOc1ccc(CN(C)c2nc(-c3cccnc3)nc3ccccc23)cc1OC,i,i,36,i,i
COc1ccc(C2(CNC(=O)C(=O)Nc3ccc(F)cc3)CCCC2)cc1OC,i,i,nt,nt,nt
Cc1c(C#N)c(N)c(C(=O)c2ccccc2)n1Cc1ccccc1,i,i,i,i,i
C=CCSc1nnc2c(n1)OC(c1cccnc1)N(C(C)=O)c1ccccc1-2 (configuration not stated),i,i,i,i,i
O=C(Nc1ccc(F)cc1)C1CCN(c2nc3ccccc3n3cccc23)CC1,i,i,nt,nt,nt
Cc1ccc(C(C(=O)NC2CCCC2)N(C(=O)Cc2cccs2)c2ccc3c(c2)OCCO3)cc1 (configuration not stated),i,i,48.1,i,i
CCn1cc(C(=O)OCc2ccc(F)cc2)c(=O)c2ccc(C)nc21,35,i,i,i,i
COc1ccc2ccccc2c1CNC(C)CCc1ccccc1 (configuration not stated),i,i,30,i,i
CCOC(=O)N1CCN(C(=O)COC(=O)COc2c(C)cc(C)cc2C)CC1,nt,nt,nt,i,i
COc1ccc(CN2CCN(C(c3ccc(F)cc3)c3ccc(F)cc3)CC2)c(OC)c1OC,nt,nt,nt,i,i
CCN(Cc1nc(-c2ccc(OC)c(OC)c2)no1)C(=O)c1ccc2c(c1)OCO2,i,i,37,i,i
COC(=O)c1[nH]c2cc(OC)ccc2c1NC(=O)CCN1CCN(c2ccccc2)CC1,i,i,63,i,i
O=C(Nc1cc(S(=O)(=O)N2CCOCC2)ccc1N1CCCC1)C1CC1,i,i,54,i,i
COc1cc(NC(=O)CSc2cc(=O)n(C)c3ccccc23)cc(OC)c1OC,i,i,nt,nt,nt
CCCc1nn2c(=O)cc(COC(=O)c3ccco3)nc2s1,i,i,nt,nt,nt
CCc1cc(=S)n2c([nH]c3ccccc32)c1C#N,32,i,i,i,i
O=c1[nH]c2ccccc2n1CCCN1CCN(C(c2ccccc2)c2ccccc2)CC1,i,i,84,nt,nt
Oc1ccc[n+](/C=C\c2ccccc2)c1,i,i,37.9,i,i
C=CCN(c1ccc(C(=O)Nc2cccc([N+](=O)[O-])c2)cc1)S(C)(=O)=O,i,i,37,i,i
O=C(NC1CCN(S(=O)(=O)c2ccccc2C(F)(F)F)CC1)c1ccco1,i,i,30,i,i
COc1ccc(S(=O)(=O)N2CCN(C(=O)[C@@H]3CCC(=O)N3C3OC(=O)c4ccccc43)CC2)cc1 (some centres not stated),i,i,52,i,i
CC(C)Oc1ccc(S(=O)(=O)N2CCCCC2)cc1NC(=O)CN1CCCC1c1cccs1 (configuration not stated),i,i,33,i,i
Nc1ccccc1C(=O)NCc1ccc(F)cc1,i,i,i,i,i
COc1cc(Cl)c(NC(=O)CN(C)S(=O)(=O)c2ccc3c(c2)CCCC(=O)N3)c(OC)c1,i,nt,nt,nt,nt
